Results on 10 compounds are retold here after PubChem BioAssay (NCI).

Molecules are shown by their SMILES. This is part of a sample that, as a whole, favours compounds with a hit. Of some 79,000 tested, about 15% had one in any assay. Unmarked numbers belong to inactive results. Calls of active or inactive are those of the source. Cut-off read from the data, not from the text of the source: active = growth inhibition above about 70%; inactive = the rest.

Assay [1] is described as follows: NCI Yeast Anticancer Drug Screen. Data for the rad50 strain (AID 155).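 Note: 0% = growth of vehicle-only cultures of the same strain.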 The conditions noted are these: S. cerevisiae rad50 strain growth inhibition, hits give high values. The essentials:
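Inhibition values express reduced yeast growth in compound-treated cultures relative to vehicle-treated controls.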

Assay [2] can be described thus: NCI Yeast Anticancer Drug Screen. Data for the mec2-1 strain (AID 157). The conditions noted are these: S. cerevisiae mec2-1 strain, hits give high values. The essentials: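 Each compound was tested on mec2-1 yeast, a strain altered in DNA damage repair or cell cycle control. Growth inhibition is reported relative to vehicle.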
Assay [3] can be described thus: NCI Yeast Anticancer Drug Screen. Data for the sgs1 mgt1 strain (AID 161).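 Note: 0% = growth of cultures given vehicle only.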 Conditions: S. cerevisiae sgs1 mgt1 strain, hits give high values. The essentials:
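Test agents were incubated with a DNA-repair-mutant yeast strain. Growth was then read and compared against vehicle-treated controls.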

A short description of assay [4]: NCI Yeast Anticancer Drug Screen. Data for the cln2 rad14 strain (AID 165).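 Note: 0% = growth equal to vehicle treated cultures.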 Conditions: S. cerevisiae cln2 rad14 strain, hits give high values. The essentials: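 Test compounds were added to cln2 rad14 yeast cultures; inhibition of growth was then determined by comparison with vehicle treatment.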
Assay [5] can be described thus: NCI Yeast Anticancer Drug Screen. Data for the bub3 strain (AID 167). Conditions: S. cerevisiae bub3 mutant strain, hits give high values. The procedure, abridged: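 Steps: expose the mutant yeast strain to compound; grow alongside vehicle-treated cultures; measure growth; express inhibition against the vehicle cultures.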
Assay [6] is described as follows: NCI Yeast Anticancer Drug Screen. Data for the mlh1 rad18 strain (AID 175). Conditions: S. cerevisiae mlh1 rad18 strain growth inhibition, hits give high values. The procedure, abridged:
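Inhibition values reflect reduced growth of mutant yeast versus vehicle-treated controls following compound exposure; the mutations affect DNA damage repair.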

[7] abbreviates: at 5.0 µM (retest, dose inferred, filed as 0.5).
Where [8] appears, read: at 50.0 µM (retest, dose inferred, filed as 5.0).

As to `CCOC(=O)C1=C(Nc2ccc(Cl)c(Cl)c2)OC/C1=N\NS(=O)(=O)c1ccc(C)cc1`, the growth inhibition is 24% in assay [1] (setting [7]); 24% in assay [1] (setting [8]); 17.6% in assay [1] (at 50.0 µM); 15% in assay [2] (setting [7]); 15% in assay [2] (setting [8]); 51.9% in assay [2] (at 50.0 µM). Moreover, the growth inhibition in assay [3] (setting [7]) is 22%; in assay [3] (setting [8]), 22%; in assay [3] (at 50.0 µM), 80.3% (active); in assay [4] (setting [7]), 5%; in assay [4] (setting [8]) it was 5%; in assay [4] (at 50.0 µM), 51.6%. Moreover, the growth inhibition was 15% in assay [5] (setting [7]); 15% in assay [5] (setting [8]); 63% in assay [5] (at 50.0 µM); 27% in assay [6] (setting [7]); 27% in assay [6] (setting [8]); 64.2% in assay [6] (at 50.0 µM).

In the case of `Nc1ccc(N=Nc2ccccc2)c2ccccc12`, the growth inhibition is 9% in assay [1] (setting [7]); 96% (active) in assay [1] (setting [8]); 97.8% (active) in assay [1] (at 50.0 µM); 0% in assay [2] (setting [7]); 98% (active) in assay [2] (setting [8]); 99% (active) in assay [2] (at 50.0 µM). Also, the growth inhibition was 3% in assay [3] (setting [7]); 98% (active) in assay [3] (setting [8]); 98.5% (active) in assay [3] (at 50.0 µM); 0% in assay [4] (setting [7]); 97% (active) in assay [4] (setting [8]); 98.5% (active) in assay [4] (at 50.0 µM). For the same compound, the growth inhibition is 2% in assay [5] (setting [7]); 99% (active) in assay [5] (setting [8]); 98.3% (active) in assay [5] (at 50.0 µM); 4% in assay [6] (setting [7]); 98% (active) in assay [6] (setting [8]); 97.6% (active) in assay [6] (at 50.0 µM).

As for `CCCC12C=C(OC)C(=O)C=C1OC(c1ccc3c(c1)OCO3)C2C` (stereo not given), the growth inhibition is 0% in assay [1] (setting [7]); 55% in assay [1] (setting [8]); 43.9% in assay [1] (at 50.0 µM); -2% in assay [2] (setting [7]); 81% (active) in assay [2] (setting [8]); 70.8% (active) in assay [2] (at 50.0 µM). Moreover, the growth inhibition was 0% in assay [3] (setting [7]); 86% (active) in assay [3] (setting [8]); 80.8% (active) in assay [3] (at 50.0 µM); -6% in assay [4] (setting [7]); 53% in assay [4] (setting [8]); 64.8% in assay [4] (at 50.0 µM). Further, the growth inhibition in assay [5] (setting [7]) was 19%; in assay [5] (setting [8]) it was 89% (active); in assay [5] (at 50.0 µM) it was 79.3% (active); in assay [6] (setting [7]) it was -4%; in assay [6] (setting [8]), 70% (active); in assay [6] (at 50.0 µM), 55.1%.

Consider `OCCN(CCO)c1cc(/C=C/c2ccnc3ccccc23)nc2ccccc12`, for which the growth inhibition in assay [1] (setting [7]) is 7%; in assay [1] (setting [8]), 32%; in assay [1] (at 50.0 µM), 60.5%; in assay [2] (setting [7]), 1%; in assay [2] (setting [8]), 23%; in assay [2] (at 50.0 µM), 28.6%. Besides, the growth inhibition in assay [3] (setting [7]) is 12%; in assay [3] (setting [8]), 47%; in assay [3] (at 50.0 µM), 28.6%; in assay [4] (setting [7]), -1%; in assay [4] (setting [8]), 43%; in assay [4] (at 50.0 µM), 61.5%. Further, the growth inhibition in assay [5] (setting [7]) is 1%; in assay [5] (setting [8]), -13%; in assay [5] (at 50.0 µM), -12.6%; in assay [6] (setting [7]) it was 9%; in assay [6] (setting [8]), 35%; in assay [6] (at 50.0 µM) it was 53.4%.

With `CC1(C)[C@H]2CC[C@]1(C)[C@H](OC(=O)NNC(=O)O[C@@H]1C[C@@H]3CC[C@@]1(C)C3(C)C)C2`, the growth inhibition in assay [1] (setting [7]) was 33%; in assay [1] (setting [8]), 74% (active); in assay [1] (at 50.0 µM), 11.3%; in assay [2] (setting [7]), 37%; in assay [2] (setting [8]), 59%; in assay [2] (at 50.0 µM), 22.4%. The growth inhibition was 26% in assay [3] (setting [7]); 35% in assay [3] (setting [8]); 53% in assay [3] (at 50.0 µM); 30% in assay [4] (setting [7]); 38% in assay [4] (setting [8]); 47.4% in assay [4] (at 50.0 µM). For the same compound, the growth inhibition in assay [5] (setting [7]) is 35%; in assay [5] (setting [8]), 51%; in assay [5] (at 50.0 µM), 67.2%; in assay [6] (setting [7]) it was 38%; in assay [6] (setting [8]) it was 68%; in assay [6] (at 50.0 µM), -16%.

For `O=C(Nc1ccccc1)c1ccccc1O`, the growth inhibition is 2% in assay [1] (setting [7]); 93% (active) in assay [1] (setting [8]); 86.2% (active) in assay [1] (at 50.0 µM); -2% in assay [2] (setting [7]); 91% (active) in assay [2] (setting [8]); 79.5% (active) in assay [2] (at 50.0 µM). Also, the growth inhibition in assay [3] (setting [7]) was 2%; in assay [3] (setting [8]), 87% (active); in assay [3] (at 50.0 µM), 92.6% (active); in assay [4] (setting [7]), -3%; in assay [4] (setting [8]) it was 84% (active); in assay [4] (at 50.0 µM), 73.8% (active). The growth inhibition is -2% in assay [5] (setting [7]); 92% (active) in assay [5] (setting [8]); 86% (active) in assay [5] (at 50.0 µM); -4% in assay [6] (setting [7]); 98% (active) in assay [6] (setting [8]); 97.2% (active) in assay [6] (at 50.0 µM).

On to `CCc1ccc(/C=C/C(=O)C2CN(CC)CCC2(O)/C=C/c2ccc(CC)cc2)cc1` (stereo not given), for which the growth inhibition in assay [1] (setting [7]) is 4%; in assay [1] (setting [8]), 99% (active); in assay [1] (at 50.0 µM) it was 91.5% (active); in assay [2] (setting [7]) it was 2%; in assay [2] (setting [8]), 99% (active); in assay [2] (at 50.0 µM), 92.8% (active). Also, the growth inhibition in assay [3] (setting [7]) was 2%; in assay [3] (setting [8]), 99% (active); in assay [3] (at 50.0 µM) it was 92% (active); in assay [4] (setting [7]), 4%; in assay [4] (setting [8]), 99% (active); in assay [4] (at 50.0 µM), 89.8% (active). The growth inhibition in assay [5] (setting [7]) is 8%; in assay [5] (setting [8]), 98% (active); in assay [5] (at 50.0 µM) it was 91.2% (active); in assay [6] (setting [7]) it was 13%; in assay [6] (setting [8]), 99% (active); in assay [6] (at 50.0 µM) it was 91.5% (active).

For `Cc1cccc(C)c1NC(=O)CCc1nnc(N)n1N`, the growth inhibition in assay [1] (setting [7]) is 17%; in assay [1] (setting [8]), 4%; in assay [1] (at 50.0 µM), -20.6%; in assay [2] (setting [7]), -1%; in assay [2] (setting [8]), -3%; in assay [2] (at 50.0 µM), 3.75%. The growth inhibition in assay [3] (setting [7]) is 7%; in assay [3] (setting [8]), -2%; in assay [3] (at 50.0 µM) it was 18.8%; in assay [4] (setting [7]) it was -6%; in assay [4] (setting [8]), 6%; in assay [4] (at 50.0 µM), -23.4%. Moreover, the growth inhibition in assay [5] (setting [7]) is -3%; in assay [5] (setting [8]) it was -2%; in assay [5] (at 50.0 µM) it was 8.7%; in assay [6] (setting [7]) it was -3%; in assay [6] (setting [8]) it was -1%; in assay [6] (at 50.0 µM), 16.4%.

As for `COc1ccc(-c2c3c(cc4cc5c(cc24)OCO5)C(=O)OC3)cc1OC`, the growth inhibition is 26% in assay [1] (setting [7]); 96% (active) in assay [1] (setting [8]); 92.5% (active) in assay [1] (at 50.0 µM); 30% in assay [2] (setting [7]); 96% (active) in assay [2] (setting [8]); 93.9% (active) in assay [2] (at 50.0 µM). The growth inhibition was 57% in assay [3] (setting [7]); 96% (active) in assay [3] (setting [8]); 93.7% (active) in assay [3] (at 50.0 µM); 16% in assay [4] (setting [7]); 87% (active) in assay [4] (setting [8]); 92.3% (active) in assay [4] (at 50.0 µM). The growth inhibition in assay [5] (setting [7]) is 51%; in assay [5] (setting [8]) it was 97% (active); in assay [5] (at 50.0 µM), 92.3% (active); in assay [6] (setting [7]), 62%; in assay [6] (setting [8]), 96% (active); in assay [6] (at 50.0 µM), 78.8% (active).

Regarding `c1ccc2cc3c(cc2c1)Nc1c2ccccc2nc2cccc-3c12`, the growth inhibition is 31% in assay [1] (setting [7]); 70% (active) in assay [1] (setting [8]); 54% in assay [1] (at 50.0 µM); 17% in assay [2] (setting [7]); 57% in assay [2] (setting [8]); 70.5% (active) in assay [2] (at 50.0 µM). Moreover, the growth inhibition in assay [3] (setting [7]) was 24%; in assay [3] (setting [8]), 72% (active); in assay [3] (at 50.0 µM) it was 79.4% (active); in assay [4] (setting [7]), 25%; in assay [4] (setting [8]), 54%; in assay [4] (at 50.0 µM) it was 56.5%. Besides, the growth inhibition in assay [5] (setting [7]) is 15%; in assay [5] (setting [8]), 78% (active); in assay [5] (at 50.0 µM), 81.3% (active); in assay [6] (setting [7]), 29%; in assay [6] (setting [8]), 71% (active); in assay [6] (at 50.0 µM), 89.8% (active).
